According to PubChem BioAssay AID778 (Sanford-Burnham Center for Chemical Genomics, 2007):
Among all 96,000 compounds or so, about 20,000 (21%) were called active. Only a sample is shown. A number with no mark means an inactive call.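 How the source made its calls: active means CYP2C19 inhibition above a set limit at 5 µM in the primary screen (cut at about 50% in these data); inactive means the rest.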

biological target: Cytochrome P450 2C19 (Homo sapiens) (UniProt P33261); assay: blockers of cytochrome P450 2C19 activity – biochemical, luminescence, ADME assay, primary screen (AID 778); settings: CYP2C19 Supersomes, luciferin-H EGE luminescence, 30 min; at 5 µM; active compounds read high;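 further: plate controls were negative control wells for no effect and 2.5 mM tranylcypromine positive control for full effect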
Sequence (P33261 whole entry, looked up): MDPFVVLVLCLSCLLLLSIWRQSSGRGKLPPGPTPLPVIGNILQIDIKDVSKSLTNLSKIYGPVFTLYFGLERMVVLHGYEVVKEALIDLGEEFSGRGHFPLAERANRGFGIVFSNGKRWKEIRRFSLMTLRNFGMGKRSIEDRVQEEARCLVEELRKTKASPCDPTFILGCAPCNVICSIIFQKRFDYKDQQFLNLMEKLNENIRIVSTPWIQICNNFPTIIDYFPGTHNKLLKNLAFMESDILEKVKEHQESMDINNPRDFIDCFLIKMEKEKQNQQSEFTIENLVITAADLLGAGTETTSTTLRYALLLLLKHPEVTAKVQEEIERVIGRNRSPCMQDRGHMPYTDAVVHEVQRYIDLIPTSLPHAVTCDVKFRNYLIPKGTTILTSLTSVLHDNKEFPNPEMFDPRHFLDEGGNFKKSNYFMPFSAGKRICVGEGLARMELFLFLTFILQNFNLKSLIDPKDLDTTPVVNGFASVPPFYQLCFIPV

SMILES | inhibition
CCOc1ccc(CCNC(=O)C2CCN(c3ccc(N4CCOCC4)nn3)CC2)cc1OCC | 13.9%
CC(=O)c1cccc(S(=O)(=O)N2CCC(n3nnc4cc(F)ccc43)CC2)c1 | 43.1%
CSc1ccc(S(=O)(=O)NCc2ccc(Cl)cc2)cc1 | 78.2% (active)
O=C(c1ccc2c(c1)OCO2)N1CCN(C(=O)c2ccco2)CC1 | 17%
O=C(COc1ccccc1)N1CCc2ccccc2C1 | 87.9% (active)
CCC1CCCCN1CCNS(=O)(=O)c1ccc2c(c1)CCN2C(C)=O (stereo not given) | -3.7%
c1ccc(-c2cc(-c3nnc4sc(-c5ccccn5)nn34)[nH]n2)cc1 | 10.4%
CSCc1cc(N2CCOCC2)nc(SCc2ccc(Cl)cc2Cl)n1 | 50.8% (active)
N#CC(=C1SC=CS1)c1nc(-c2ccccc2)cs1 | 65.1% (active)
CC(=O)c1ccc(NC(=O)N[C@@H](Cc2ccccc2)C(=O)O)cc1 | 28.5%
Cc1nc(-c2ccccc2)sc1C(=O)/C=C/c1ccccc1 | 16.8%
Oc1c(C(c2cccs2)N2CCN(c3ccc(F)cc3)CC2)sc2ncnn12 (stereo not given) | 87.6% (active)
CS(=O)(=O)c1ccc2nc(NC(=O)C3CCCCC3)sc2c1 | -0.8%
CCCCCCn1c(SCC(=O)c2ccccc2)nc2c1c(=O)[nH]c(=O)n2C | -16.1%
c1nc(COc2nsnc2N2CCOCC2)cs1 | 53.5% (active)
O=C(Nc1nn(Cc2ccccc2F)cc1Br)c1cccs1 | 57.4% (active)
Cn1c(=O)c2c(ncn2CC(=O)N2CCN(c3ccccc3)CC2)n(C)c1=O | 4.9%
COc1cccc(OC)c1OCCN1CCN(C(=O)c2ccco2)CC1 | 21%
CCc1ccc(CNC(=O)C2CCCN(c3nc4ccccc4o3)C2)cc1 (stereo not given) | 65.8% (active)
O=C(c1cccc(S(=O)(=O)N2CCOCC2)c1)N1CCOCC1 | -6.3%
CC1(C)CC(=O)C(C2=NC(C)(C)Cc3ccccc32)=C(O)C1 | 13.7%
CCOC(=O)c1ccc(N2C(=O)CC(N(C)Cc3ccccc3)C2=O)cc1 (stereo not given) | -4%
O=C(c1ccco1)N(Cc1nc2ccccc2c(=O)[nH]1)C1CCCC1 | 7.2%
Cc1nc2cc(-c3ccc(F)cc3)nn2c(N2CCOCC2)c1C | 5.1%
CC(C)(C)c1ccc(C(=O)NNC(=O)Cc2ccccc2)cc1 | 23.9%

SMILES | inhibition
C=CCn1c(-c2ccc3[nH]c(C)c(C)c3c2)n[nH]c1=S | 29.1%
CC(C)C(c1nnnn1CCc1ccccc1)N1CCN(C(=O)c2ccco2)CC1 (stereo not given) | 15.7%
CCC(O)CNc1nc(-n2nc(C)cc2C)nc2sc3c(c12)CC(C)(C)OC3 (stereo not given) | -2.2%
CC(C)NC(=O)NC(=O)COC(=O)c1ccc(NC(=O)CC#N)cc1 | 0.7%
O=S1(=O)CC(NCc2ccccc2)C(Nc2ccc(Cl)cc2)C1 (stereo not given) | 46.7%
O=S(=O)(Nc1ccccn1)c1ccc(Oc2ccccc2)cc1 | 90.2% (active)
CC1(N2CCOCC2)CC2(O)C(=[N+]1[O-])CCc1nonc12 (stereo not given) | 21.6%
CCOC(=O)N1CCC(NC(=O)CN2C(=O)COc3ccc(C(C)(C)C)cc32)CC1 | 10.8%
COC(=O)Cn1cc(C(=O)c2cccs2)c2ccccc21 | 26%
FC(F)Oc1ccccc1C1CC(c2ccc(Br)s2)Nc2ncnn21 (stereo not given) | 98.5% (active)
COc1ccc(N/N=C2/CCCCC2=O)cc1 | 3.1%
Cc1cccc(C)c1NC(=O)N1CC=C(n2c(=O)[nH]c3ccccc32)CC1 | -0.4%
Cc1ccc(C(CC(=O)O)Nc2nc(N3CCCCC3)nc(N3CCCCC3)n2)cc1 (stereo not given) | 11.1%
Cc1ccc(C(C(=O)NCc2ccco2)N(CC2CCCO2)C(=O)Cn2nnc3ccccc32)cc1 (stereo not given) | 17.2%
O=C(O)C1C2C=CC(C2)C1C(=O)N1CCN(CCO)CC1 (stereo not given) | 1%
Cc1ccc(C(=O)NNC(=O)c2cc3cc4ccccc4nc3s2)cc1 | -3.1%
COc1ccc(Nc2nc(Cl)nc(NCc3ccco3)n2)cc1 | 4%
Cc1nonc1NC(=O)c1ccccc1Br | -11.9%
COc1ccc(S(=O)(=O)N(C)CC(=O)Nc2ccc3c(c2)OCCO3)cc1OC | 21.9%
CN(Cc1ccccc1)Cc1ccccc1F | 44.7%
CCN(CC(=O)NC(C)C)C(=O)CCNC(=O)c1ccc(Cl)cc1 | 10.5%
O=C(CSc1nnc(-c2cccs2)n1Cc1ccco1)c1ccc2c(c1)OCO2 | 51% (active)
Cc1ccccc1C(=O)N1CCC(C(=O)Nc2ccc(S(=O)(=O)N(C)C(C)C)cc2)CC1 | 25.1%
CC(=O)c1ccc(Oc2cc(C)nc(-n3nc(C)cc3C)n2)cc1 | -5.5%
Cc1ccccc1/[N+]([O-])=C/c1ccncc1 | 42.4%

SMILES | inhibition
COc1ccc(C(=O)Nc2ccc(F)cc2F)cc1 | 12.1%
CN1/C(=c2/s/c(=C3/C(=O)N(c4ccccc4)NC3=Nc3ccccc3)n(C)c2=O)C(C)(C)c2ccccc21 | 38.5%
O=S(=O)(NCc1cccnc1)c1ccc(Cl)nc1 | 13.3%
O=C1c2oc3ccc(Br)cc3c(=O)c2C(c2cccc(F)c2)N1CCO (stereo not given) | 40.4%
CC1(C)Cc2c(C#N)c(SCc3nc4ccccc4[nH]3)nc(N3CCOCC3)c2CO1 | 80.5% (active)
CCOCCCN1C(=O)CN(C2CCCCC2)C(=O)C1c1ccc(OCC)c(OC)c1 (stereo not given) | 0.6%
CCN1CCc2c(C#N)c(NCc3ccccc3)nc(NCCO)c2C1 | 9%
Cc1cc(C(=O)Nc2c(C)nn(Cc3ccccc3)c2C)on1 | 11.7%
Cc1nn2c3ccccc3nc2n(C)c1=O | -6.3%
COC(=O)c1[nH]c2ccccc2c1NC(=O)CN1CCCc2ccccc21 | 26%
C(=N\n1cnnc1)/c1cccnc1 | -5.3%
CC1CN(Cc2nc3c(c(=O)n(C)c(=O)n3C)n2Cc2cccc(Cl)c2)CC(C)O1 (stereo not given) | 35.9%
CCCn1c(C(O)c2ccc(OCC)cc2)nc2ccccc21 (stereo not given) | 90.6% (active)
CC(C)NC(=O)C(=O)N/N=C/c1ccco1 | -7%
O=c1c([N+](=O)[O-])cc(C(F)(F)F)cn1Cc1cccc(Cl)c1 | 24.2%
CCCCc1nc2ccccc2c(=O)n1NC(=O)c1c(O)c2cccc3c2n(c1=O)CC3 | 8%
O=S(=O)(NCc1ccccc1Cl)c1cnc[nH]1 | 22.3%
O=C(Nc1ccccc1)OCc1cc(-c2ccc(Cl)cc2)on1 | 16.6%
COc1cccc(N(CC(=O)Nc2cccc(N(C)S(C)(=O)=O)c2)S(C)(=O)=O)c1 | 35.8%
Cc1sc(NC(=O)C2C3CCC(O3)C2C(=O)O)c(C(=O)OC(C)C)c1-c1ccc(Cl)cc1 (stereo not given) | 19.7%
CCOC(=O)N1CCC(NC(=O)COc2cc(=O)n(C)c3ccccc23)CC1 | -16.3%
CCCn1c(C(Cc2ccccc2)NC(=O)COC)nc2ccccc21 (stereo not given) | 90.2% (active)
COC(=O)[C@H](CCSC)NC(=O)Nc1ccc(OC)cc1 | 38%
COC(=O)c1ccc(N(CC(=O)NC2CCCC2)C(=O)CNC(=O)c2ccco2)cc1 | -6.6%
CCCCOc1ccc(C(C)(O)CCN2CCOCC2)cc1 (stereo not given) | -1.7%

SMILES | inhibition
CCOC(=O)C(CC)Sc1ncnc2c1nnn2-c1ccc(F)cc1 (stereo not given) | 10.5%
Cc1nc(NC(=O)CN(C)S(=O)(=O)c2ccc(Cl)cc2)sc1C | 62.6% (active)
O=c1[nH]c(-c2ccccc2)c(-c2ccccc2)[nH]1 | 1.3%
Cn1c(CCN2CCCCCC2)nc2cc(NC(=O)Nc3ccccc3)ccc21 | -3.4%
O=S(=O)(NCc1ccccn1)c1ccc(F)cc1 | 40.5%
O=C(O)c1ccc(F)c(S(=O)(=O)Nc2ccccc2)c1 | 7.1%
CCCOc1ccccc1-c1nc(SCCC(=O)O)n[nH]1 | -4.6%
C/C(=N\NS(=O)(=O)c1cccc([N+](=O)[O-])c1)c1cc2ccccc2o1 | 8.6%
O=C(CSCc1ccc(Br)cc1)Nc1ccc(S(=O)(=O)N2CCCCCC2)cc1 | 27.3%
O=C(NCc1ccco1)C1CCCN(S(=O)(=O)c2cnc[nH]2)C1 (stereo not given) | 55.3% (active)
CCOc1cc2[nH]c(=O)n(CCC(=O)NCc3ccc(OC)cc3)c(=O)c2cc1OCC | -6%
O=P(c1cccs1)(c1cccs1)c1cccs1 | 7.9%
CCOC(=O)N1CCN(c2c(NCCCN3CCCC(C)C3)c(=O)c2=O)CC1 (stereo not given) | 4.3%
CC(=O)N1CCN(C(=O)Nc2cccc(C(F)(F)F)c2)CC1 | 8.1%
COC(=O)c1ccc(NC(=O)c2ccco2)cc1 | 53.1% (active)
CC(C)CCNC(=O)C(C)N(C(=O)Cn1nnc(-c2ccc(F)cc2)n1)C1CCCC1 (stereo not given) | 78.7% (active)
O=C1Cc2ccccc2Sc2ccc(Cl)cc21 | 58.3% (active)
OC(COc1cccc2ccccc12)CN1CCN(c2ccccn2)CC1 (stereo not given) | 88.8% (active)
CCOC(=O)CSc1nc2sc3c(c2c(=O)[nH]1)CC(C)(C)OC3 | 67.6% (active)
FC(F)(F)c1cc(C(F)(F)F)c2ccc(N3CCN(c4ccccc4)CC3)nc2n1 | -3.4%
COc1cc(C(=O)Nc2oc(-c3ccccc3)c(-c3ccccc3)c2C#N)cc(OC)c1OC | 27.1%
Cc1ccccc1OC(=O)Cn1c(C(F)(F)F)nc2ccccc21 | 35.4%
O=C(NCc1cn2ccsc2n1)Nc1cccc(Cl)c1 | 13.3%
Cc1nn(C(C)CC(=O)O)c(C)c1C (stereo not given) | 6.7%
Cc1nc(-c2ccc(NC(=O)c3cccs3)cc2)cs1 | 12.8%
